Laboratory results taken from PubChem BioAssay (NCATS).
Inconclusive results are not listed. Entries that show only a call come without a potency. The source made the active and inactive calls. Calls follow the shape of the dose curve; as a rule, active = well fitted cell-killing curve with a large enough effect; inconclusive = small, poorly fitted or top-dose-only effect, or effect the other way; inactive = flat fitted curve, though single readings scatter.
Potency is read from the fitted curve at half-maximal effect.

Assay: qHTS of pediatric cancer cell lines to identify multiple opportunities for drug repurposing: Confirmatory screen for Rh18 cells (AID 1347125); also: nearly all actives have a fitted effect of over 55% in size
Details: Rh18 rhabdomyosarcoma cells, viability; series mostly up to 45.9 µM
Description: Drug repurposing or repositioning has been offered as a strategy for drug development in oncology programs. This approach has special potential for childhood cancers and other rare or orphan diseases, where the expected return on new drug development has been a disincentive to pharmaceuticals.
In this project we exploit the poly-pharmacology of drugs to discover new indications via phenotypic screening of a panel of 19 well-characterized cell lines derived from solid tumors seen in children and adolescents. The goal is to identify approved drugs with previously unrecognized anticancer properties that has the potential to reveal new mechanisms and biological processes involved in carcinogenesis or drug resistance. We employed a titration-based paradigm (quantitative high-throughput screening or qHTS), where all compounds were tested at multiple concentrations for their effect on cell viability. Concentration-response curves (CRCs) were derived directly from the primary screen, and both potency and efficacy values were used to identify compounds with robust bioactivity profiles. We screened the NIH Chemical Genomics Center (NCGC) Pharmaceutical Collection (NPC) and Mechanism Interrogation Plate (MIPE) small molecule collections of approved and investigational compounds against these cell lines; and measured metabolically active cells after 48 hours of compound treatment as a proxy for cell viability.
Assay Submitter: Nathalia J. Martinez, National Center for Advancing Translational Sciences, National Institutes of Health, Rockville, MD, USA; email: natalia.martinez@nih.gov
[1] Shen, M et al. Quantitative high-throughput phenotypic screening of pediatric cancer cell lines identifies multiple opportunities for drug repurposing. Oncotarget 2017 Dec 19;9(4):4758-4772. PMID 29435139.
The cells were obtained from University of North Carolina (UNC), Pediatric Preclinical Testing Program (PPT), and Coriell Institute (CI).
qHTS cell viability assay:
Cells were assayed in growth media at a density of 500-1,000 cells/well. Five microliters of cells were dispensed into 1,536-well, white, solid-bottom, TC-treated plates (Greiner Bio One) using a multidrop dispenser and incubated at 37 degrees C, 5% CO2, under a humidified atmosphere for 5 hours. Twenty-three nanoliters of compounds and controls (neutral control DMSO or positive control bortezomib at final concentration of 2.3 µM) were subsequently transferred by Kalypsys pintool. For primary screens, the MIPE collection was tested at 11-point dilutions (final concentrations range from 0.78 nM to 46 µM) and the NPC collection at 8-point dilutions (final concentrations range from 0.59 nM to 46 µM). Compounds tested in follow-up screens were assayed at 11-point dilutions. Cells were incubated for 48 hours, followed by addition of 3 µL of CellTiter-Glo (Promega). After a 15 min incubation at room temperature, samples were analyzed for luminescence intensity using a ViewLux High-throughput CCD imager equipped with clear filters.
In the case of `O=C(CCc1ccc(O)cc1)c1c(O)cc(O)cc1O`, the Potency is reported as “inactive”.
With `CCN(CCO)CCCC(C)Nc1ccnc2cc(Cl)ccc12` (stereo unspecified) the Potency was “inactive”.
In the case of `CCOc1cc(CC(=O)N[C@@H](CC(C)C)c2ccccc2N2CCCCC2)ccc1C(=O)O`, the Potency is reported as “inactive”.
In the case of `CCCCc1ccc2nc(NC(=O)OC)[nH]c2c1`, the Potency is reported as 8.27 µM (active).
For `O=C1c2c(O)cc(O)cc2OC(c2ccc(O)c(O)c2)C1O` (stereo unspecified), the Potency was “inactive”.
For `COc1cc(C(C)=O)ccc1OCCCN1CCC(c2noc3cc(F)ccc23)CC1`, the Potency was “inactive”.
For `CCCOc1ccc2nc(NC(=O)OC)[nH]c2c1`, the Potency was “inactive”.
For `Oc1ccc(-c2nc(-c3ccc(F)cc3)c(-c3ccncc3)[nH]2)cc1`, the Potency was 23.3 µM (active).
For `CN(C)c1ccc(O)c2c1C[C@H]1C[C@H]3[C@H](N(C)C)C(=O)C(C(N)=O)=C(O)[C@@]3(O)C(=O)C1=C2O`, the Potency was “inactive”.
For `CC[C@]1(O)C[C@H]2CN(CCc3c([nH]c4ccccc34)[C@@](C(=O)OC)(c3cc4c(cc3OC)N(C=O)[C@H]3[C@@](O)(C(=O)OC)[C@H](OC(C)=O)[C@]5(CC)C=CCN6CC[C@]43[C@@H]65)C2)C1`, the Potency was “inactive”.
In the case of `Clc1ccc(C(Cn2ccnc2)OCc2ccc(Sc3ccccc3)cc2)c(Cl)c1` (stereo unspecified), the Potency is reported as “inactive”.
In the case of `Cc1nc(Nc2ncc(C(=O)Nc3c(C)cccc3Cl)s2)cc(N2CCN(CCO)CC2)n1`, the Potency is reported as 0.208 µM (active).
With `CC1(C)C(=O)N(CCN2CCC(C(=O)c3ccc(F)cc3)CC2)c2ccccc21` the Potency was “inactive”.
With `Clc1ccc(C(Cn2ccnc2)OCc2ccsc2Cl)c(Cl)c1` (stereo unspecified) the Potency was 14.7 µM (active).
With `C=C(c1ccc(C(=O)O)cc1)c1cc2c(cc1C)C(C)(C)CCC2(C)C` the Potency was “inactive”.
With `CC(C)C[C@H](NC(=O)[C@H](Cc1ccccc1)NC(=O)c1cnccn1)B(O)O` the Potency was 0.0465 µM (active).
For `O=C(NCC1CCCCN1)c1cc(OCC(F)(F)F)ccc1OCC(F)(F)F` (stereo unspecified), the Potency was “inactive”.
For `CC(S)C(=O)NCC(=O)O` (stereo unspecified), the Potency was “inactive”.
For `CS(=O)(=O)OCCCCOS(C)(=O)=O`, the Potency was “inactive”.
With `Nc1nc(OCc2ccccc2)c2[nH]cnc2n1` the Potency was “inactive”.
For `Nc1nc(Cl)nc2c1ncn2[C@H]1C[C@H](O)[C@@H](CO)O1`, the Potency was “inactive”.
With `C[C@]12CCC(=O)C=C1CC[C@@H]1[C@H]2[C@@H](O)C[C@@]2(C)[C@H]1CC[C@]2(O)C(=O)CO` the Potency was “inactive”.
In the case of `CCN(CC)CCOc1ccc(Nc2ncc3cc(-c4c(Cl)cccc4Cl)c(=O)n(C)c3n2)cc1`, the Potency is reported as 14.7 µM (active).
With `Cc1ccc(NC(=O)c2ccc(CN3CCN(C)CC3)cc2)cc1Nc1nccc(-c2cccnc2)n1` the Potency was “inactive”.
In the case of `CN(C)c1ccc2nc3ccc(=[N+](C)C)cc-3sc2c1`, the Potency is reported as 6.57 µM (active).
With `Nc1ncn([C@H]2C[C@H](O)[C@@H](CO)O2)c(=O)n1` the Potency was “inactive”.
